The list is not random: actives were taken first. Their share in the collection is about 12%.
Shiga toxin inh = A qHTS for Small Molecule Inhibitors of Shiga Toxin; Vero cells, Shiga toxin protein synthesis inhibition reporter; hit rate 9.2% among 290,000; inhibition, % at 38.7 µM; in the data active = inhibition mostly above about 28%, no sharp cut-off; inactive = mostly below about 43%
CHX counter = Cycloheximide Counterscreen for Small Molecule Inhibitors of Shiga Toxin. cell reporter, cycloheximide protein synthesis inhibition counterscreen. max response, %. hit rate 12% among 300,000; in the data active = max response mostly above about 13%, no sharp cut-off; inactive = mostly below about 14%; note: read at 38.3 µM for the half of the compounds with a filed dose
NS1 inh = qHTS Assay for Inhibitors of Influenza NS1 Protein Function; Potency, µM (doses to about 46.1 µM); hit rate 0.4% among 270,000; note: actives are rising curves; nearly all actives have a fitted effect of over 50% in size
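Read-out: OD600 growth recovery of NS1-expressing budding yeast. Cells grown overnight at 30C in -URA glucose medium, washed, resuspended and diluted 1:100 in 2% galactose assay medium, pH 6.0. Same strain lacking NS1 served as positive control.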
SARS PLpro yeast = qHTS of Yeast-based Assay for SARS-CoV PLP; S. cerevisiae expressing SARS-CoV PLpro, growth rescue; Potency, µM (doses to about 32.9 µM), hits mostly activators; hit rate 0.19% among 330,000; note: nearly all actives have a fitted effect of over 55% in size
Hits are given with their value; – = inactive; ? = inconclusive; · = not tested or not shown; + = active, no number; ! = not confirmed by another sample; [ ] = another dose, or the depositor's remark. Unless noted, calls come from the whole dose curve.

SMILES | Shiga toxin inh | CHX counter | NS1 inh | SARS PLpro yeast
Cc1ccc(NC(=O)c2nc3nccc(C)n3n2)c(C)c1 | 80 | 30 | · | –
O=C(Nc1ccc2oc(=O)ccc2c1)c1ccc2ccccc2c1 | – | – | – | –
Cc1ccc2c(CNCc3ccco3)cc(=O)oc2c1 | 55 | 38 | – | –
O=C(COc1ccccc1)NC1CCCCCCC1 | 44 | 28 | – | ?
CCC1(C)N=C(c2ccc3c(c2)OCO3)CC(c2ccccc2O)N1 (stereo not drawn) | 65.9 | 44.3 | – | –
CC(=O)NC12CC3CC(C1)CC(C(=O)OCC(=O)NC(=O)c1cccn1C)(C3)C2 | – | 20 | – | –
Cc1ccc(/C=N/NC(=O)c2cccnc2)s1 | 58 | 18 | – | –
O=C(Nc1cccc([N+](=O)[O-])c1)c1ccc2ccccc2c1O | – | 37 | – | –
O=C(Cc1nc(=O)c2ccccc2s1)Nc1ccccc1 | 67 | 59 | – | –
COC(=O)CSc1nnc(SCc2ccc(Cl)cc2)s1 | – | – | – | –
Cc1cccc(C)c1N1CCN(C(=O)Nc2ccc3c(c2)OCCO3)CC1 | 56 | 45 | – | –
O=C(NCc1cccs1)c1ccc2ccccc2n1 | – | 32.0 | · | –
CC1CCc2nc(NC(=O)Cc3cccs3)sc2C1 (stereo not drawn) | 94.5 | 47.8 | – | –
COC(=O)c1cccc(NC(=O)c2cccnc2C(=O)O)c1C | 58.7 | 29.3 | – | –
COc1ccc(/C=N/Nc2cc(C)nc(N3CCOCC3)n2)cc1 | – | – | – | –
COCCNc1oc(COc2cccc(C)c2)nc1C#N | + | 19.2 | – | –
NC(=O)C1=C[C@H](c2ccccc2)C[C@H](OCc2ccc(CO)cc2)O1 | 27.4 | 36.1 | – | –
Cc1nn(Cc2ccccc2)c(Cl)c1/C=N/NC(=O)CNc1cccc(C(F)(F)F)c1 | – | – | – | –
CCCCc1nc2cc(C(=O)NCc3cc(C)n(C)n3)ccc2o1 | 78 | 25 | – | –
CC(C)c1ccc(/C=N/Nc2ccc(C(=O)O)cc2)cc1 | – | – | – | –
CN(Cc1cnccn1)Cc1nc(Cc2cccc(F)c2)no1 | – | – | – | –
C/C(=N\NC(=O)c1cc(O)ccc1O)c1cccc(NC(=O)c2ccc(Cl)cc2)c1 | 78.3 | 46.8 | – | –
Cc1cccc(CNC(=O)c2ccccc2N)c1 | – | 19.6 | – | –
Cc1c(NC(=O)c2cn3ccccc3n2)cccc1-n1cnnn1 | – | 15 | – | –
O=C(/C=C/c1ccco1)Nc1nc(-c2ccccc2)cs1 | 118.4 | 86.3 | – | –
SMILES | Shiga toxin inh | CHX counter | NS1 inh | SARS PLpro yeast
Cc1csc2ncnc(NCCc3ccccn3)c12 | – | – | · | –
CNC(=O)c1ccsc1NC(=O)CS(=O)(=O)c1ccc(Cl)cc1 | – | – | – | –
N#Cc1nc(-c2ccco2)oc1NCCc1ccccc1 | 27.2 | 27.5 | – | –
O=C(O)C1CC=CCC1C(=O)NC1CCCCC1 (stereo not drawn) | – | – | – | –
O=C(CCCCC(=O)NNC(=O)COc1ccccc1)NNC(=O)COc1ccccc1 | – | – | – | –
Cc1[nH]c2ccccc2c1C(=O)/C=C\c1ccccc1Cl | 24 | 36 | – | –
CN(C(=O)CSc1ncn[nH]1)C1(C#N)CCCCC1 | · | · | · | –
Nc1nn(-c2ccccc2)c(N)c1N=Nc1ccc2c(c1)OCO2 | + | 44 | – | –
CN1CCC(C2(O)c3ccccc3CCc3ccccc32)CC1 | 58 | 34 | – | –
CC(c1ccc(F)cc1)n1cc(C(=O)NCCN(C)C)nn1 (stereo not drawn) | – | – | – | –
COc1ccc(Br)cc1CNC(=O)c1ccc2c(c1)N(C)CCS2 | – | – | – | –
CCN(CC)c1ccc(CNCc2cccs2)cc1 | – | 20 | – | –
O=C(N/N=C/c1ccccc1Cl)c1ccncc1 | – | – | – | –
C(=N\N1CCOCC1)/c1nc(-c2ccccc2)n2ccccc12 | – | – | · | –
c1ccc(Cc2nnc3sc(C4COc5ccccc5O4)nn23)cc1 (stereo not drawn) | – | – | – | –
COc1ccccc1CCNC(=O)c1nccnc1C(=O)O | – | – | – | –
COc1ccccc1C(=O)NC(=S)Nc1ccc(N2CCCC2)cc1 | – | – | – | –
O=C(CCNC(=O)c1ccc([N+](=O)[O-])cc1)NCc1cccs1 | · | · | · | –
N#Cc1nc(-c2ccc(F)cc2)oc1NCCCn1ccnc1 | 41.8 | 39.2 | · | –
O=C(O)c1ccccc1Nc1ccc(CCc2ccc(Cl)c(Cl)c2)cc1 | 27 | 16 | · | ·
Nc1c(C(=O)NC2CCCC2)c2nc3ccccc3nc2n1CC1CCCO1 (stereo not drawn) | – | – | – | –
NS(=O)(=O)c1ccc(N/N=C/c2ccccc2Br)cc1 | – | – | · | –
O=C(Cc1cccs1)NCc1cccc(Br)c1 | 66.3 | 28.8 | – | –
COc1cccc(C2=NOC(C(=O)Nc3cccnc3)C2)c1 (stereo not drawn) | – | – | – | –
CC(OC(=O)C1=COCCO1)C(=O)NC(C)c1ccc(Cl)cc1Cl (stereo not drawn) | · | · | · | –
SMILES | Shiga toxin inh | CHX counter | NS1 inh | SARS PLpro yeast
CCC(C)NC(=O)c1cc2cc3ccc(OC)cc3nc2s1 (stereo not drawn) | 88.4 | 57.3 | – | –
Cc1ccn(-c2cc(O)c(-n3ccc(C)n3)cc2O)n1 | – | 14.1 | – | –
CCn1ncc(/C=C/C(=O)NCc2cnn(C)c2C)c1C | – | – | – | –
CC(=O)c1ccc(NC(=O)c2ccc(N3C(=O)c4cccnc4C3=O)cc2)cc1 | – | 22 | – | –
Cc1c(C(=O)N(C)Cc2ccccc2)oc2ccc(S(=O)(=O)N3CCCC3)cc12 | – | – | – | –
CN(C)C(CNC(=O)c1cc2ccccc2oc1=O)c1ccccc1 (stereo not drawn) | 89.8 | 26.6 | – | –
COc1cc(C2CC(=O)Nc3ccccc3S2)cc(OC)c1OC (stereo not drawn) | – | – | – | –
O=C(N/N=C/c1cccs1)c1ccc(NC(=O)c2ccccc2Cl)cc1 | – | – | – | –
O=C(NC1CCCCC1)c1ccc(OC2CCN(Cc3ccccn3)CC2)cc1 | – | – | – | –
O=C(N/N=C/c1ccccn1)c1cccc(S(=O)(=O)Nc2ccccc2Cl)c1 | – | – | – | –
CCc1ccccc1NC(=O)CCCSc1nc2ccccc2s1 | – | 12 | – | –
CCC(C)(C)NC(=O)c1ccc2c(c1)S(=O)(=O)c1ccccc1C2=O | – | – | – | ·
O=C1c2ccccc2NC(c2ccc(-c3ccc(F)cc3)o2)N1O (stereo not drawn) | · | · | · | –
COc1ccc(CCOC(=O)c2ccc(NC(=O)CC#N)cc2)cc1 | – | 41.2 | – | –
CCC/C=C1/CCCOC(C(=O)NCc2ccccc2)(C(F)(F)F)C1 (stereo not drawn) | – | – | · | ·
CCOc1ccc(/C=N/NC(=O)c2csc(C)c2C)c(OCC)c1 | – | – | – | –
CSc1ccccc1NC(=O)c1cc(C)on1 | – | – | – | –[6.58 µM]
CC(C)N(C(C)C)S(=O)(=O)c1ccc(N2CCc3ccccc3C2)nc1 | 57.8 | 31.7 | – | –

Assay outcomes: PubChem BioAssay, National Center for Advancing Translational Sciences (NCATS)
